Usually AC50 stands for the concentration giving half of the maximal activity seen.

The nature of assay [1]: CCTE_Shafer_MEA_acute_spike_number: CCTE's Neural Acute Assay for Total Number of Spikes, Shafer Lab (AID 2284008).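 On AC50: curve fitted for decrease in spike count so AC50 reflects inhibitors.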 The gist of the method: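 Rat primary cortical neurons on 48-well MEA plates, DIV 13 or 15, at 37 C. 40 min baseline then 40 min with compound (0.03-40 uM); spikes detected at 8x rms noise, expressed as percent change from baseline.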
The nature of assay [2]: CCTE_Shafer_MEA_acute_firing_rate_mean: CCTE's Neural Acute Assay for Mean Firing Rate, Shafer Lab (AID 2284009).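 Further: analyzed for loss of signal so actives lower firing rate relative to DMSO.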 The gist of the method: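 Spontaneous spiking of primary rat cortical networks, DIV 13/15, 37 C. Compound 0.03-40 uM, n ≥3 wells; 40 min baseline vs 40 min treated. Endpoint fitted in loss-of-signal direction against DMSO.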
The nature of assay [3]: CCTE_Harrill_HTTr_Viability_MCF7: CCTE's 6-hour Cell Viability Assessment for the High-Throughput Transcriptomics (HTTr) Platform, in MCF-7 cells cultured in DMEM + 10% fetal bovine serum, Harrill Lab (AID 2284010). A digest of the protocol:
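Propidium iodide exclusion, imaged by high-content analysis, gauged viability after a six-hour exposure across eight concentrations. Cells were MCF-7 grown in DMEM with 10% fetal bovine serum; fits run in both directions against DMSO.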

The nature of assay [4]: CCTE_Harrill_HTTr_CellCount_MCF7: CCTE's Cell Proliferation Assessment for the High-Throughput Transcriptomics (HTTr) Platform, Harrill Lab (AID 2284012; active means hit-call score of the fitted dose curve at least 0.9, where 1 is the maximum;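 further: cells exposed to compound for six hours; intended direction is loss of nuclei count meaning fewer cells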). The gist of the method: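 Cell count from high-content imaging of Hoechst-labeled nuclei serves as viability/growth readout. Chemicals were applied to MCF-7 cells in eight concentrations for six hours, with fitting in both directions relative to DMSO.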

A short description of assay [5]: CCTE_Shafer_MEA_acute_burst_number: CCTE's Neural Acute Assay for Single-Electrode Bursts, Shafer Lab (AID 2284013). The gist of the method:
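Burst totals were derived with adaptive spike detection (8x rms threshold) on filtered signals from rat cortical cultures; change relative to pre-treatment baseline after 40-min compound exposure (0.03-40 uM) was fitted in the negative direction against DMSO.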

Assay [6] can be described thus: CCTE_Shafer_MEA_acute_burst_duration_mean: CCTE's Neural Acute Assay for Mean Burst Duration, Shafer Lab (AID 2284014).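 Further: hits are decreases in mean burst duration relative to DMSO controls.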 The gist of the method:
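Acute exposure of mature rat cortical networks (DIV 13 or 15) grown on microelectrode arrays to 0.03-40 uM compound. Mean burst duration compared with the 40-min pre-dose baseline over a 40-min post-dose recording at 37 C.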

Assay [7] can be described thus: CCTE_Shafer_MEA_acute_per_burst_spike_number_mean: CCTE's Neural Acute Assay for Average Number of Spikes Per Burst, Shafer Lab (AID 2284015).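 Further: hits are decreases in mean spikes per burst versus baseline.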 A digest of the protocol:
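We recorded spontaneous network firing of rat cortical neurons for 40 min before and 40 min during exposure to compound at 0.03-40 uM, at 37 C. Spikes were detected adaptively at 8x rms noise, and the change in average spikes per burst was fitted against DMSO.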

Assay [8] can be described thus: CCTE_Shafer_MEA_acute_interburst_interval_mean: CCTE's Neural Acute Assay for Mean Interburst Interval, Shafer Lab (AID 2284016).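 Further: percent change of mean interburst interval versus each well's own pre-dose baseline; curves fitted for decrease in interburst interval relative to DMSO.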 The gist of the method:
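MEA recording of spontaneous network bursting in primary rat cortical cultures; mean interburst interval was compared before and after a 40-min compound exposure (0.03-40 uM) and expressed as percent change, relative to DMSO.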

Assay [9] in a line: CCTE_Shafer_MEA_acute_burst_percentage_mean: CCTE's Neural Acute Assay for Percentage of Spikes in a Burst, Shafer Lab (AID 2284017).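 On AC50: curve fitted for loss of signal so potency reflects decreased burst percentage.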 The gist of the method: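 Compounds were tested at 0.03-40 uM on primary rat cortical neuron networks grown over microelectrodes, with at least three wells per compound. Spontaneous firing was recorded for 40 min before and 40 min after dosing, and the change in burst percentage was computed per well.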

Assay [10] in a line: CCTE_Shafer_MEA_acute_per_network_burst_spike_number_mean: CCTE's Neural Acute Assay for Average Number of Spikes in a Network Burst, Shafer Lab (AID 2284019). The gist of the method: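 Acute exposure of rat primary cortical networks (DIV 13/15) on MEAs; adaptive spike detection at 8x rms noise, 37 C. Percent change in spikes per network burst after 40 min with compound (0.03-40 uM), negative direction vs DMSO.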

Assay [11] can be described thus: CCTE_Shafer_MEA_acute_per_network_burst_electrodes_number_mean: CCTE's Neural Acute Assay for Mean Number of Electrodes in a Network Burst, Shafer Lab (AID 2284021).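 Further: curves fitted for decreases only so hits reduce electrodes per burst.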 The gist of the method: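 Rat primary cortical neurons on 48-well MEAs, DIV 13 or 15, were treated at 0.03-40 uM. Spikes were detected at 8x rms noise and recorded at 37 C. The mean electrodes per network burst in a 40 min exposure recording was expressed as percent change from a 40 min baseline.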

Assay [12] can be described thus: CCTE_Shafer_MEA_acute_network_burst_percentage: CCTE's Neural Acute Assay for Percentage of Network Bursts, Shafer Lab (AID 2284022).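 Further: curves fitted for loss so actives lower network burst percentage.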 A digest of the protocol:
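Rat primary cortical neuron networks on 48-well MEA plates, DIV 13 or 15, treated acutely with compound (0.03-40 uM, at least three wells). Percent of spikes within network bursts compared between 40-min recordings before and during exposure at 37 C, expressed as percent change.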

The nature of assay [13]: CCTE_Shafer_MEA_acute_cross_correlation_area: CCTE's Neural Acute Assay for Area of Cross Correlation, Shafer Lab (AID 2284024).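 Further: curves fitted for loss of cross-correlation area so actives lower synchrony.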 The gist of the method:
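Rat primary cortical neurons on 48-well MEA, DIV 13 or 15; compounds 0.03-40 uM. Baseline and post-exposure 40 min recordings at 37 C; percent change in area under pooled inter-electrode cross-correlation near zero lag, relative to DMSO.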

Assay [14] in a line: CCTE_Shafer_MEA_acute_cross_correlation_HWHM: CCTE's Neural Acute Assay for Cross Correlation at Half Width at Half Maximum, Shafer Lab (AID 2284026).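 Further: percent change per well from pre-dose baseline in spike cross-correlogram half width; hits are a decrease in cross-correlogram half width relative to DMSO.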 The gist of the method:
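Rat primary cortical neurons on 48-well MEA plates; 40-min baseline and 40-min post-exposure recordings at 37 C on DIV 13 or 15, compounds 0.03-40 uM. Spikes detected at 8x rms noise; percent change in cross-correlogram HWHM per well vs baseline.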

The nature of assay [15]: CCTE_Shafer_MEA_acute_synchrony_index: CCTE's Neural Acute Assay for Synchrony, Shafer Lab (AID 2284027).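 Further: network synchrony index of spontaneous spiking in primary rat cortical neurons on MEAs; fitted for loss of signal so actives lower synchrony relative to DMSO.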 The gist of the method:
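The synchrony index is taken as percent change per well between a 40 min baseline and a 40 min recording with compound (0.03–40 uM), at 37C. Rat cortical cultures on multiwell MEAs at DIV 13 or 15, spike threshold 8× rms noise.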

Assay [16] in a line: CCTE_Simmons_MITO_inhib_resp_rate: CCTE's HepG2 Seahorse XF Respirometric Screening Assay at Inhibited Respiratory State [full ETC block], Simmons Lab (AID 2284006). To be noted: actives raise or lower the signal. A digest of the protocol: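 This endpoint is the respiration rate remaining after rotenone/antimycin A block, in HepG2 cells on a Seahorse XF96. Chemicals spanned 125 nM–100 uM final, in three biological replicates. OCR was read every 6 minutes for 72 minutes and compared with DMSO vehicle.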

The nature of assay [17]: CCTE_Simmons_MITO_viability: CellTiter-Glo Viability Assessment for CCTE's HepG2 Seahorse XF Respirometric Screening Assay [post-hoc], Simmons Lab (AID 2284007; active means hit-call score of the fitted dose curve at least 0.9, where 1 is the maximum;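 on AC50: cells exposed to chemical for 90 min before the ATP read; actives lower ATP signal relative to DMSO baseline meaning reduced viability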). A digest of the protocol:
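Luciferase-coupled ATP read-out after the Seahorse run: HepG2 cells treated 90 minutes with test chemical, 7-point series of 125 nM–100 uM final, in triplicate biological runs. Vehicle DMSO; dichlone as positive control over 8 concentrations.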
In general terms: In ATP-based viability assays light output follows the ATP content of the culture.

Assay [18] can be described thus: CCTE_Harrill_HTTr_Apoptosis_MCF7: CCTE's 6-hour Apoptosis Assessment for the High-Throughput Transcriptomics (HTTr) Platform, in MCF-7 cells cultured in DMEM + 10% fetal bovine serum, Harrill Lab (AID 2284011). The gist of the method: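 MCF-7 cells in DMEM + 10% FBS exposed 6 h to chemicals over an eight-point dilution series. Caspase-3/7 activation imaged by high-content CellEvent Green staining; fitted bidirectionally versus DMSO.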

Records with an inconclusive call do not appear. Calls of active or inactive are those of the source. How the source made its calls, unless noted: active means hit-call score of the fitted dose curve at least 0.9, where 1 is the maximum; inactive means score below 0.9.

As for `CC(=O)NC1(c2cccc(F)c2)CCN(CC[C@@]2(c3ccc(Cl)c(Cl)c3)CN(c3ccccc3)C(=O)CO2)CC1`, the AC50 in assay [1] is 1.47 µM (active); in assay [2], 1.47 µM (active); in [5] it was 1.24 µM (active); in [6], 1.04 µM (active); in assay [9], 8.94 µM (active); in [12] it was 8.3 µM (active). In addition, the values for the AC50 in [13], in assay [14] and in assay [15] were 1.03 µM (active), 20 µM (active) and 9.53 µM (active), respectively. For the same molecule, the outcome in [3], in assay [4], in assay [7], in assay [8], in [10] and in [11] was inactive.
`CCCCCCCCCCCCN1CCCC1=O`: the result in [16], in assay [17], in assay [1], in assay [2], in [3] and in assay [18] was inactive. For the same molecule, the outcome in assay [4], in assay [5], in assay [6], in assay [7], in [8] and in [9] was inactive. Moreover, the molecule was called inactive in assay [10], in assay [11], in [12], in assay [13], in [14] and in assay [15].
`Oc1cc2ccccc2c2ccccc12`: the AC50 in assay [16] is 11.1 µM (active); in assay [17] it was 6.92 µM (active); in [3] it was 9.92 µM (active). The molecule was classed as inactive in assay [1], in [2], in assay [18], in assay [4], in assay [5] and in assay [6]. In addition, the molecule was classed as inactive in assay [7], in assay [8], in assay [9], in [10], in assay [11] and in [12]. Besides, the result in assay [13], in assay [14] and in assay [15] was inactive.
As to `N#C[C@@H]1CC(F)(F)CN1C(=O)CNC1CC2CCC(C1)N2c1ncccn1` (some centres not stated), the outcome in assay [3] was inactive.
For `CN(C)C=O`, the result in assay [1], in assay [2], in [5], in assay [6], in assay [7] and in assay [8] was inactive. The call in [9], in assay [10], in [11], in [12], in [13] and in assay [14] was inactive. Also, the result in assay [15] was inactive.
For `CCCCCCCC(=O)O`, the result in assay [3] and in assay [18] was inactive.
Regarding `CC(C)(C)CC(C)(C)c1ccc(O)c(-n2nc3ccccc3n2)c1`, the result in assay [3] was inactive.
`CC(C)CCCCCCOC(=O)CCCCC(=O)OCCCCCCC(C)C`: the molecule was classed as inactive in assay [1], in assay [2], in assay [3], in assay [4], in assay [5] and in [6]. For the same molecule, the call in assay [7], in [8], in assay [9], in assay [10], in assay [11] and in [12] was inactive. The result in [13], in assay [14] and in [15] was inactive.
For the molecule `CCCCCCCCCCCCc1ccccc1S(=O)(=O)O`, the call in assay [1], in assay [2], in assay [3], in assay [5], in assay [6] and in assay [7] was inactive. The result in [8], in [9], in assay [10], in assay [11], in [12] and in assay [13] was inactive. Further, the molecule was called inactive in assay [14]. The AC50 in assay [15] is 33.1 µM (active).
As to `O=C1OC2(c3ccccc31)c1cc(Br)c(O)c(Br)c1Oc1c2cc(Br)c(O)c1Br`, the outcome in [3] and in assay [4] was inactive. For the same molecule, the AC50 in [18] is 1.92 µM (active).
On to `OC1CCC(C2CCCCC2)CC1` (configuration not stated), for which the molecule was classed as inactive in assay [16], in assay [17], in assay [3], in [4], in assay [5] and in assay [6]. In addition, the call in [7], in [8], in [10], in assay [11], in [12] and in assay [13] was inactive. Besides, the molecule was classed as inactive in [15]. Besides, the AC50 in [1] was 20 µM (active); in assay [2], 20 µM (active); in assay [9], 27.3 µM (active); in assay [14], 30 µM (active).

These data come from PubChem BioAssay (EPA / NIEHS).
